# Data taken from PubChem BioAssay (NCI).
# This is part of a sample that, as a whole, favours compounds with a hit. Of some 79,000 tested, about 15% had one in any assay. A number with no mark means an inactive call. Active and inactive are the calls of the source. Cut-off read from the data, not from the text of the source: active = growth inhibition above about 70%; inactive = the rest.
# Legend:
# [1] = NCI Yeast Anticancer Drug Screen. Data for the rad52 strain (AID 147);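 note: 0% = growth of vehicle-treated control cultures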; conditions: S. cerevisiae rad52 mutant growth inhibition, hits give high values
# Summary of the method: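 Growth of repair-deficient yeast cells was compared between compound-treated and vehicle-treated cultures to give percent inhibition.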
# [2] = NCI Yeast Anticancer Drug Screen. Data for the wt1 strain (AID 149);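 note: 0% = growth of vehicle-treated wt1 cultures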; conditions: S. cerevisiae wt1 strain (SPY 50644) growth inhibition, hits give high values
# Summary of the method: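 Compounds are added to wt1 yeast cultures. Growth is then measured. Inhibition is expressed relative to vehicle-treated controls.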
# [3] = NCI Yeast Anticancer Drug Screen. Data for the rad50EPP+ strain (AID 151);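 note: 0% = growth of vehicle-treated control cultures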; conditions: S. cerevisiae rad50 mutant strain, hits give high values
# Summary of the method: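 Measured: growth inhibition of rad50EPP+ yeast. Reference: vehicle-treated controls. Screen uses strains with defined genetic alterations in DNA damage repair or cell cycle control.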
# [4] = NCI Yeast Anticancer Drug Screen. Data for the mgt1 strain (AID 153); conditions: S. cerevisiae mgt1 mutant growth inhibition, hits give high values
# Summary of the method: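 Compounds were applied to mgt1 mutant yeast, and growth was then compared against vehicle-treated control cultures to give percent inhibition.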
# [5] = NCI Yeast Anticancer Drug Screen. Data for the rad50 strain (AID 155);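 note: 0% = growth of vehicle-only cultures of the same strain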; conditions: S. cerevisiae rad50 strain growth inhibition, hits give high values
# Summary of the method: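 Inhibition values express reduced yeast growth in compound-treated cultures relative to vehicle-treated controls.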
# [6] = NCI Yeast Anticancer Drug Screen. Data for the mec2-1 strain (AID 157); conditions: S. cerevisiae mec2-1 strain, hits give high values
# Summary of the method: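 Compounds were applied to mec2-1 yeast cells. Their growth was then compared with that of vehicle-treated cultures to give growth inhibition.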
# [7] = NCI Yeast Anticancer Drug Screen. Data for the rad14 strain (AID 159);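 note: 0% = growth of vehicle-treated control cultures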; conditions: S. cerevisiae rad14 strain growth inhibition, hits give high values
# Summary of the method: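 A mutant yeast strain defective in DNA damage repair is treated with compound; inhibition of its growth is scored against untreated, vehicle-exposed cultures.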
# [8] = NCI Yeast Anticancer Drug Screen. Data for the sgs1 mgt1 strain (AID 161);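 note: 0% = growth of cultures given vehicle only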; conditions: S. cerevisiae sgs1 mgt1 strain, hits give high values
# Summary of the method: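 Percent growth inhibition was derived by comparing compound-exposed mutant yeast with vehicle-exposed cultures. The strain carries alterations in DNA damage repair.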
# [9] = NCI Yeast Anticancer Drug Screen. Data for the CLN2oe strain (AID 163);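 note: 0% = growth of vehicle-only control cultures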; conditions: S. cerevisiae CLN2oe strain, hits give high values
# Summary of the method: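 Cells of an engineered yeast line with disturbed cell-cycle regulation are treated with compound. Inhibition of growth is then calculated relative to the vehicle-treated reference.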
# [10] = NCI Yeast Anticancer Drug Screen. Data for the cln2 rad14 strain (AID 165);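 note: 0% = growth equal to vehicle treated cultures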; conditions: S. cerevisiae cln2 rad14 strain, hits give high values
# Summary of the method: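 Strain: cln2 rad14 yeast, altered in cell cycle control and DNA damage repair. Read-out: growth inhibition vs vehicle.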
# [11] = NCI Yeast Anticancer Drug Screen. Data for the bub3 strain (AID 167); conditions: S. cerevisiae bub3 mutant strain, hits give high values
# Summary of the method: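 Steps: expose the mutant yeast strain to compound; grow alongside vehicle-treated cultures; measure growth; express inhibition against the vehicle cultures.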
# [12] = NCI Yeast Anticancer Drug Screen. Data for the wt2 strain (AID 169);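 note: 0% = growth of vehicle-treated yeast cultures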; conditions: S. cerevisiae wt2 strain growth inhibition, hits give high values
# Summary of the method: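 Growth of compound-treated yeast is measured and expressed as inhibition relative to vehicle-only controls.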
# [13] = NCI Yeast Anticancer Drug Screen. Data for the mlh1 strain (AID 171);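 note: 0% = growth of vehicle-treated control cultures of the same strain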; conditions: S. cerevisiae mlh1 strain growth inhibition, hits give high values
# Summary of the method: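 Test agents were incubated with yeast bearing a defined DNA damage repair or cell cycle control alteration; values are growth inhibition normalised to vehicle-treated cultures.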
# [14] = NCI Yeast Anticancer Drug Screen. Data for the sgs1 strain (AID 173);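 note: 0% = growth of vehicle-only control cultures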; conditions: S. cerevisiae sgs1 mutant, hits give high values
# Summary of the method: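 Strain with an altered DNA repair or cell cycle pathway exposed to compound. Growth then measured. Value = inhibition versus vehicle control.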
# [15] = NCI Yeast Anticancer Drug Screen. Data for the mlh1 rad18 strain (AID 175); conditions: S. cerevisiae mlh1 rad18 strain growth inhibition, hits give high values
# Summary of the method: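 A repair-deficient yeast strain is exposed to test compound, and growth is scored relative to vehicle-treated controls.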
# [16] = NCI Yeast Anticancer Drug Screen. Data for the rad18 strain (AID 177); conditions: S. cerevisiae rad18 mutant growth inhibition, hits give high values
# Summary of the method: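 DNA-repair-defective yeast; compound treatment; growth inhibition scored against vehicle.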
# [17] = at 5.0 µM (retest, dose inferred, filed as 0.5)
# [18] = at 50.0 µM (retest, dose inferred, filed as 5.0)
structure (smiles),measurement,setting,value
CN(C)C=NC1CCC(C(C)(C)C)CC1 (stereo unspecified),growth inhibition,[1]; at 1.2 µM,-5%
same,growth inhibition,[1]; at 3.7 µM,7%
same,growth inhibition,[1]; at 11.0 µM,34%
same,growth inhibition,[1]; at 33.0 µM,74% (active)
same,growth inhibition,[1]; at 100.0 µM,99% (active)
same,growth inhibition,[2]; at 1.2 µM,-4%
same,growth inhibition,[2]; at 3.7 µM,-5%
same,growth inhibition,[2]; at 11.0 µM,-1%
same,growth inhibition,[2]; at 33.0 µM,51%
same,growth inhibition,[2]; at 100.0 µM,97% (active)
same,growth inhibition,[3]; at 1.2 µM,-2%
same,growth inhibition,[3]; at 3.7 µM,5%
same,growth inhibition,[3]; at 11.0 µM,10%
same,growth inhibition,[3]; at 33.0 µM,30%
same,growth inhibition,[3]; at 100.0 µM,73% (active)
same,growth inhibition,[4]; at 1.2 µM,-1%
same,growth inhibition,[4]; at 3.7 µM,-1%
same,growth inhibition,[4]; at 11.0 µM,45%
same,growth inhibition,[4]; at 33.0 µM,97% (active)
same,growth inhibition,[4]; at 100.0 µM,99% (active)
same,growth inhibition,[5]; at 1.2 µM,-3%
same,growth inhibition,[5]; at 3.7 µM,-1%
same,growth inhibition,[5]; [17],28%
same,growth inhibition,[5]; at 11.0 µM,59%
same,growth inhibition,[5]; at 33.0 µM,97% (active)
same,growth inhibition,[5]; [18],97% (active)
same,growth inhibition,[5]; at 50.0 µM,98.8% (active)
same,growth inhibition,[5]; at 100.0 µM,99% (active)
same,growth inhibition,[6]; at 1.2 µM,2%
same,growth inhibition,[6]; at 3.7 µM,0%
same,growth inhibition,[6]; [17],-24%
same,growth inhibition,[6]; at 11.0 µM,10%
same,growth inhibition,[6]; at 33.0 µM,73% (active)
same,growth inhibition,[6]; [18],99% (active)
same,growth inhibition,[6]; at 50.0 µM,95.8% (active)
same,growth inhibition,[6]; at 100.0 µM,99% (active)
same,growth inhibition,[7]; at 1.2 µM,-1%
same,growth inhibition,[7]; at 3.7 µM,11%
same,growth inhibition,[7]; at 11.0 µM,75% (active)
same,growth inhibition,[7]; at 33.0 µM,98% (active)
same,growth inhibition,[7]; at 100.0 µM,99% (active)
same,growth inhibition,[8]; [17],14%
same,growth inhibition,[8]; [18],98% (active)
same,growth inhibition,[8]; at 50.0 µM,97.7% (active)
same,growth inhibition,[9]; at 1.2 µM,1%
same,growth inhibition,[9]; at 3.7 µM,9%
same,growth inhibition,[9]; at 11.0 µM,44%
same,growth inhibition,[9]; at 33.0 µM,95% (active)
same,growth inhibition,[9]; at 100.0 µM,99% (active)
same,growth inhibition,[10]; [17],17%
same,growth inhibition,[10]; [18],98% (active)
same,growth inhibition,[10]; at 50.0 µM,98.4% (active)
same,growth inhibition,[11]; at 1.2 µM,-8%
same,growth inhibition,[11]; at 3.7 µM,-2%
same,growth inhibition,[11]; [17],62%
same,growth inhibition,[11]; at 11.0 µM,55%
same,growth inhibition,[11]; at 33.0 µM,94% (active)
same,growth inhibition,[11]; [18],98% (active)
same,growth inhibition,[11]; at 50.0 µM,97.5% (active)
same,growth inhibition,[11]; at 100.0 µM,99% (active)
same,growth inhibition,[12]; at 1.2 µM,0%
same,growth inhibition,[12]; at 3.7 µM,4%
same,growth inhibition,[12]; at 11.0 µM,34%
same,growth inhibition,[12]; at 33.0 µM,88% (active)
same,growth inhibition,[12]; at 100.0 µM,99% (active)
same,growth inhibition,[13]; at 1.2 µM,8%
same,growth inhibition,[13]; at 3.7 µM,1%
same,growth inhibition,[13]; at 11.0 µM,47%
same,growth inhibition,[13]; at 33.0 µM,94% (active)
same,growth inhibition,[13]; at 100.0 µM,99% (active)
same,growth inhibition,[14]; at 1.2 µM,1%
same,growth inhibition,[14]; at 3.7 µM,2%
same,growth inhibition,[14]; at 11.0 µM,55%
same,growth inhibition,[14]; at 33.0 µM,95% (active)
same,growth inhibition,[14]; at 100.0 µM,99% (active)
same,growth inhibition,[15]; [17],-32%
same,growth inhibition,[15]; [18],98% (active)
same,growth inhibition,[15]; at 50.0 µM,98.2% (active)
same,growth inhibition,[16]; at 1.2 µM,-3%
same,growth inhibition,[16]; at 3.7 µM,8%
same,growth inhibition,[16]; at 11.0 µM,54%
same,growth inhibition,[16]; at 33.0 µM,93% (active)
same,growth inhibition,[16]; at 100.0 µM,99% (active)
Cc1cc(C)nc(NS(=O)(=O)c2ccc(Nc3c4ccccc4nc4c(C(=O)NCCO)cccc34)cc2)n1,growth inhibition,[1]; at 1.2 µM,-2%
same,growth inhibition,[1]; at 3.7 µM,-1%
same,growth inhibition,[1]; at 11.0 µM,2%
same,growth inhibition,[1]; at 33.0 µM,21%
same,growth inhibition,[1]; at 100.0 µM,59%
same,growth inhibition,[2]; at 1.2 µM,-1%
same,growth inhibition,[2]; at 3.7 µM,-2%
same,growth inhibition,[2]; at 11.0 µM,-2%
same,growth inhibition,[2]; at 33.0 µM,-35%
same,growth inhibition,[2]; at 100.0 µM,-9%
same,growth inhibition,[3]; at 1.2 µM,-3%
same,growth inhibition,[3]; at 3.7 µM,0%
same,growth inhibition,[3]; at 11.0 µM,1%
same,growth inhibition,[3]; at 33.0 µM,3%
same,growth inhibition,[3]; at 100.0 µM,-14%
same,growth inhibition,[4]; at 1.2 µM,0%
same,growth inhibition,[4]; at 3.7 µM,-1%
same,growth inhibition,[4]; at 11.0 µM,-2%
same,growth inhibition,[4]; at 33.0 µM,-1%
same,growth inhibition,[4]; at 100.0 µM,32%
same,growth inhibition,[5]; at 1.2 µM,-1%
same,growth inhibition,[5]; at 3.7 µM,1%
same,growth inhibition,[5]; [17],-17%
same,growth inhibition,[5]; at 11.0 µM,6%
same,growth inhibition,[5]; at 33.0 µM,25%
same,growth inhibition,[5]; [18],91% (active)
same,growth inhibition,[5]; at 50.0 µM,39.2%
same,growth inhibition,[5]; at 100.0 µM,68%
same,growth inhibition,[6]; at 1.2 µM,-1%
same,growth inhibition,[6]; at 3.7 µM,-1%
same,growth inhibition,[6]; [17],-13%
same,growth inhibition,[6]; at 11.0 µM,1%
same,growth inhibition,[6]; at 33.0 µM,3%
same,growth inhibition,[6]; [18],6%
same,growth inhibition,[6]; at 50.0 µM,3.4%
same,growth inhibition,[6]; at 100.0 µM,24%
same,growth inhibition,[7]; at 1.2 µM,0%
same,growth inhibition,[7]; at 3.7 µM,1%
same,growth inhibition,[7]; at 11.0 µM,4%
same,growth inhibition,[7]; at 33.0 µM,9%
same,growth inhibition,[7]; at 100.0 µM,26%
same,growth inhibition,[8]; [17],-9%
same,growth inhibition,[8]; [18],56%
same,growth inhibition,[8]; at 50.0 µM,-10.7%
same,growth inhibition,[9]; at 1.2 µM,0%
same,growth inhibition,[9]; at 3.7 µM,-3%
same,growth inhibition,[9]; at 11.0 µM,-3%
same,growth inhibition,[9]; at 33.0 µM,-2%
same,growth inhibition,[9]; at 100.0 µM,10%
same,growth inhibition,[10]; [17],16%
same,growth inhibition,[10]; [18],6%
same,growth inhibition,[10]; at 50.0 µM,81.2% (active)
same,growth inhibition,[11]; at 1.2 µM,0%
same,growth inhibition,[11]; at 3.7 µM,0%
same,growth inhibition,[11]; [17],-17%
same,growth inhibition,[11]; at 11.0 µM,2%
same,growth inhibition,[11]; at 33.0 µM,0%
same,growth inhibition,[11]; [18],2%
same,growth inhibition,[11]; at 50.0 µM,0%
same,growth inhibition,[11]; at 100.0 µM,16%
same,growth inhibition,[12]; at 1.2 µM,-1%
same,growth inhibition,[12]; at 3.7 µM,-2%
same,growth inhibition,[12]; at 11.0 µM,-2%
same,growth inhibition,[12]; at 33.0 µM,-2%
same,growth inhibition,[12]; at 100.0 µM,27%
same,growth inhibition,[13]; at 1.2 µM,-3%
same,growth inhibition,[13]; at 3.7 µM,-2%
same,growth inhibition,[13]; at 11.0 µM,0%
same,growth inhibition,[13]; at 33.0 µM,-1%
same,growth inhibition,[13]; at 100.0 µM,30%
same,growth inhibition,[14]; at 1.2 µM,-3%
same,growth inhibition,[14]; at 3.7 µM,-1%
same,growth inhibition,[14]; at 11.0 µM,1%
same,growth inhibition,[14]; at 33.0 µM,2%
same,growth inhibition,[14]; at 100.0 µM,30%
same,growth inhibition,[15]; [17],-8%
same,growth inhibition,[15]; [18],44%
same,growth inhibition,[15]; at 50.0 µM,65.3%
same,growth inhibition,[16]; at 1.2 µM,-4%
same,growth inhibition,[16]; at 3.7 µM,-1%
same,growth inhibition,[16]; at 11.0 µM,0%
same,growth inhibition,[16]; at 33.0 µM,7%
same,growth inhibition,[16]; at 100.0 µM,30%
